In PubChem BioAssay (NCI):
About 83,000 compounds went through this panel and 20% of them were active in at least one assay; those are over-represented in the sample as a whole.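 96-well plates, one dose, 48 hours. Percent growth reported; active if below 10.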 Active and inactive are the calls of the source.

Legend:
Experiment in all cases: NCI-60 one-dose screen, 48 h (100 = growth as untreated, 0 = no growth, -100 = all killed)
Settings in all cases: 10 µM unless noted
[1] = tested on: SK-MEL-2 melanoma
[2] = tested on: EKVX NSCLC
[3] = tested on: SN12C renal
[4] = tested on: UO-31 renal
[5] = tested on: TK-10 renal
[6] = tested on: ACHN renal
[7] = tested on: CAKI-1 renal
[8] = tested on: CCRF-CEM leukemia
[9] = tested on: SR leukemia
[10] = tested on: RPMI-8226 leukemia
[11] = tested on: OVCAR-8 ovarian
[12] = tested on: OVCAR-5 ovarian
[13] = tested on: OVCAR-4 ovarian
[14] = tested on: SK-OV-3 ovarian
[15] = tested on: IGROV1 ovarian
[16] = tested on: OVCAR-3 ovarian
[17] = tested on: HS 578T breast
[18] = tested on: NCI/ADR-RES ovarian
[19] = tested on: MOLT-4 leukemia
[20] = tested on: A498 renal

Measured: growth

Nc1ccc2c(c1)Cc1cc(N)c(N)cc1-2
inactive: [1] 88.8% | [2] 88.6% | [3] 93.3% | [4] 91.4% | [5] 119% | [6] 101% | [7] 102% | [8] 105% | [9] 82.2% | [10] 101% | [11] 96.7% | [12] 107% | [13] 105% | [14] 93.7% | [15] 97.9% | [16] 112% | [17] 106% | [18] 101%

Nc1nc2nnc(-c3ccccc3)c(-c3ccccc3)n2n1
inactive: [2] 92.8% | [3] 94.7% | [4] 106% | [5] 121% | [6] 98.1% | [7] 96.2% | [8] 102% | [19] 103% | [10] 50.7% | [11] 101% | [12] 86.3% | [13] 101% | [14] 102% | [15] 127% | [16] 185% | [17] 88.9% | [18] 97.2%
active: [1] -2.91%

Cc1ccc(N2C(=O)c3cccc4c(N)c(S(=O)(=O)O)cc(c34)C2=O)cc1
inactive: [1] 82.3% | [2] 113% | [3] 105% | [4] 77.3% | [5] 124% | [6] 102% | [7] 108% | [8] 100% | [19] 115% | [10] 104% | [11] 107% | [12] 84.7% | [13] 117% | [14] 106% | [15] 35.6% | [16] 121% | [17] 106% | [18] 103%

CN(C)Cc1ccccn1
inactive: [1] 107% | [2] 99.5% | [3] 100% | [4] 87.8% | [5] 105% | [6] 102% | [7] 96.8% | [19] 107% | [10] 90.9% | [11] 101% | [12] 102% | [13] 106% | [14] 112% | [15] 102% | [16] 117% | [17] 114% | [18] 103%

C=C(C)[C@@H]1CC[C@]2(CO)CC[C@]3(C)[C@H](CC[C@@H]4[C@@]5(C)CC[C@H](O)C(C)(C)[C@@H]5CC[C@]43C)[C@@H]12
inactive: [1] 82.1% | [2] 66.4% | [3] 47.5% | [4] 27.8% | [5] 51% | [6] 18.3% | [7] 72.6% | [8] 75.7% | [19] 71.1% | [9] 42.6% | [10] 41.2% | [13] 33.7% | [14] 41.3% | [15] 35.9% | [16] 64.5%
active: [12] -21.9% | [18] -43.6%

C=COC(=O)CCOCC(CC)CCCC (stereo not given)
inactive: [1] 96.9% | [2] 110% | [3] 104% | [4] 79.5% | [5] 103% | [6] 106% | [7] 96.5% | [19] 93.9% | [9] 99.2% | [10] 53.2% | [11] 114% | [12] 103% | [13] 96.2% | [14] 113% | [15] 105% | [16] 98% | [17] 105% | [18] 105%

OCCOc1ccc(-c2cc(-c3ccccn3)nc(-c3ccccn3)c2)cc1
active: [4] -14.5% | [6] 3.04% | [7] 3.07% | [8] 3.02% | [19] -6.16% | [9] 5.14% | [10] 2.3% | [12] -36.4% | [13] 5.18% | [15] -17.6% | [16] -32.7% | [18] -57%
inactive: [1] 37.6% | [2] 18.5% | [3] 11.7% | [5] 28% | [14] 18.5%

CC(=O)[C@@]1(O)CC[C@H]2[C@@H]3CC[C@@H]4CC(=O)CC[C@]4(C)[C@H]3[C@@H](O)C[C@@]21C
inactive: [1] 99.7% | [2] 88.9% | [3] 95.4% | [4] 91.7% | [5] 97.2% | [6] 101% | [20] 88.6% | [8] 94.1% | [19] 94.5% | [9] 87.9% | [10] 97.9% | [11] 101% | [12] 91.7% | [13] 111% | [14] 82.7% | [15] 103% | [16] 109% | [17] 101% | [18] 103%

CN(CCCN(C)CCC1CCCCC1)CCC1CCCCC1
inactive: [1] 74.8% | [2] 61.4% | [3] 53.1% | [4] 49.8% | [5] 76.1% | [6] 35.4% | [7] 46.9% | [8] 20.9% | [19] 20.5% | [10] 43.6% | [11] 67.6% | [12] 56.4% | [13] 59.1% | [14] 58.9% | [15] 66.6% | [16] 73.9% | [17] 51.2% | [18] 62%
